From PubChem
An excerpt weighted towards active compounds, which were near 22% of everything screened.
CYP2C19 act – increases human CYP2C19 enzyme activity | P33261 | recombinant CYP2C19, luciferin-H EGE luminescence; stronger effect = higher value; 0 = fully inhibited enzyme, 1 = untreated enzyme | activation factor at 5 µM | 96,000 tested, under 10 active;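 active = activation factor of at least 2 at 5 µM in the primary screen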;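 also: 0 = wells with 2.5 mM tranylcypromine and 1 = vehicle-only wells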
CYP2C19 inhib – blocks human cytochrome P450 2C19 | 96,000 tested, 21% active | inhibition, % at 5 µM | CYP2C19 Supersomes, luciferin-H EGE luminescence, 30 min | P33261;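 active = CYP2C19 inhibition above a set limit at 5 µM in the primary screen, cut at about 50% in these data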;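 also: plate controls were negative control wells for no effect and 2.5 mM tranylcypromine positive control for full effect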
F-actin modifier – alters cytoskeleton assembly in HUVEC cells; HUVEC TNFa F-actin phalloidin imaging, high content; inhibition, % at 2 µM; 91,000 tested, 0.18% active;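 active = inhibition above the batch mean plus 3 SD and confirmed as a hit by visual image inspection, cut at about 30% in these data, passing the limit was not always enough; inconclusive = above the inhibition threshold but rejected on visual inspection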
E-sel TNF inh – blocks E-selectin expression induced by TNF alpha; inhibition, % at 2 µM; HUVEC TNFa-induced E-selectin immunofluorescence, high content; 120,000 tested, 0.71% active; AID 1246;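 active = inhibition above the batch mean plus 3 SD, and confirmed as a hit on visual image review, cut at about 43% in these data; inconclusive = passes the inhibition cutoff but fails visual image review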;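 also: 0% = TNF-stimulated DMSO wells and 100% = unstimulated control wells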
CYP2C9 act – activators of human CYP2C9 | P11712 | recombinant CYP2C9, luciferin-H conversion, luminescence; stronger effect = higher value; factor 1 = untreated enzyme, 0 = blocked | activation factor at 5 µM | 96,000 tested, 1.4% active | AID 1024;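 active = activation factor of 2 or more for CYP2C9 at a 5 µM dose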;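 also: 0 = sulfaphenazole-blocked wells and 1 = vehicle-only wells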
Target sequence (P11712 whole entry, looked up): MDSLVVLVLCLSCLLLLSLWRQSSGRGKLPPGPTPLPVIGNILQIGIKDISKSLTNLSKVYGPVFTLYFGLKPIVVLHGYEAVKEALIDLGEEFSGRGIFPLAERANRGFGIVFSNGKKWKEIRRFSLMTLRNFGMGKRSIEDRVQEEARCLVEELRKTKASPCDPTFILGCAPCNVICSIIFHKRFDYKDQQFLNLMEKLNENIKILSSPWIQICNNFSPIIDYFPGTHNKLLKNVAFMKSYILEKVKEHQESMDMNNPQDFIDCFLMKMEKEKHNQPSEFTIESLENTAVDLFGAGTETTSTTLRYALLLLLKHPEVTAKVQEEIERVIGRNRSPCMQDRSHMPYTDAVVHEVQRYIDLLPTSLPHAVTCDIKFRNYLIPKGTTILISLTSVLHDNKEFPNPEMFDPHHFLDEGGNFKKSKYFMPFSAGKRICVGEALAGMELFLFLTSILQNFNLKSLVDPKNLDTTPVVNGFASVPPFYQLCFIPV
CYP2C9 inh – inhibitors of human CYP2C9. inhibition, % at 5 µM. CYP2C9 Supersomes, luciferin-H conversion, luminescence. 96,000 tested, 20% active;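 active = blocking of liver enzyme CYP2C9 beyond about 50% at 5 µM, limit read from the data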
Active calls of the source: *; ? = inconclusive; . = no result shown.

SMILES	CYP2C19 act	CYP2C19 inhib	F-actin modifier	E-sel TNF inh	CYP2C9 act	CYP2C9 inh
O=C(NS(=O)(=O)c1ccccc1)c1ccccc1O	1	4	-5	-2	0.1	89*
O=S(=O)(/C=C/c1ccccc1)Nc1ccc(N2CCOCC2)cc1	0.1	94*	16	12	0.2	83*
COc1ccc(C(=O)NCCc2c[nH]c3ccccc23)cc1S(=O)(=O)N1CCOCC1	0.8	19	21	.	0.4	61*
CNC(=O)COc1ncnc2sc(C)c(C)c12	1.1	-9	-19	-12	1.1	-11
NC(=O)c1ccc([N+](=O)[O-])cc1SCc1ccccc1	0.7	29	-13	-5	0.8	24
CCOc1ccccc1NC(=O)CN1CCC(NC(=O)c2ccccc2)CC1	0	95*	-2	14	1.9	-91
CCOC(=O)CNC(=O)CSc1nc(Cc2cccs2)nc2ccccc12	0.4	58*	16	-1	0.6	44
COc1ccccc1NC(=O)CN1C(=O)NC(C)(C)C1=O	0.9	13	12	-11	1.1	-7
COc1ccc2c(c1)c1nc(SCC(C)C)n(CCO)c(=O)c1n2C	0.8	17	-4	16	0.7	33
CN(C)CCSc1nc(N)c2c3c(sc2n1)CN(C)CC3	0.9	13	.	0	0.9	8
O=C(NCc1ccc2c(c1)OCO2)C1Cc2ccccc2CN1C(=O)c1ccco1 (stereo not given)	.	.	.	13	.	.
Cc1cccc(Nc2nc(N)nc(CN3CCN(c4ccccc4F)CC3)n2)c1	.	.	-16	.	.	.
COc1ccc(N2CCN(C(c3cc(OC)ccc3OC)c3nnnn3CC3CCCO3)CC2)cc1 (stereo not given)	.	.	2	24	.	.
CC1CCN(C(=O)Cn2c(=O)n(CCc3ccccc3)c(=O)c3ccccc32)CC1	0.9	5	12	1	0.6	39
O=C(CCc1ccccc1)Nc1ccc(NC(=O)c2ccco2)cc1	0.3	71*	-5	.	0.2	82*
Cc1ccccc1-n1nc(C(=O)O)cc1-c1ccccc1	0.9	6	-15	0	1	0
CCc1c(O)nc(SCC(=O)Nc2ccc3c(c2)CCC3)[nH]c1=O	1	-5	-6	3	0.9	8
CCN(CC)S(=O)(=O)c1cccc(C(=O)OCC(=O)Nc2ccccc2OC(F)F)c1	0.2	84*	11	12	0.1	88*
CC1CCCCN1Cc1c(C#N)c2ccccc2n1C (stereo not given)	0.5	52*	-14	0	1	-2
COC(=O)c1ccccc1NC(=O)C1CCCN(S(=O)(=O)c2ccccc2)C1 (stereo not given)	0.6	43	-4	4	0.7	33
CC[C@H](C)NC(=O)CCCCCn1c(=S)[nH]c2c([nH]c3ccc(OC)cc32)c1=O	.	.	.	9	.	.
CCOc1ccc2nc(NC(=O)CSc3ccc(Cl)cc3)sc2c1	0.9	6	3	11	0.4	63*
Cc1ccc(N2CCN(C(=S)c3ccc(N(C)C)cc3)CC2)cc1	0.2	83*	-16	-7	0.2	77*
CCN(CC)S(=O)(=O)c1cccc(NC(=O)c2cc3ccccc3o2)c1	0.9	9	0	2	0.6	39
COc1ccc(CNC(=O)CCCOc2cc(=O)n(C)c3ccccc23)cc1	0.1	92*	6	.	0.2	78*
SMILES	CYP2C19 act	CYP2C19 inhib	F-actin modifier	E-sel TNF inh	CYP2C9 act	CYP2C9 inh
CCCC(CCC)C(=O)Nc1ccncc1	0.1	91*	7	5	0.2	79*
N#CC(C(=O)C12CC3CC(CC(C3)C1)C2)c1nc2ccccc2[nH]1 (stereo not given)	0.7	33	9	9	0.4	62*
COc1cc(Br)c(C(C)NC(=O)c2ccc(C)cc2)cc1OC (stereo not given)	0.7	35	2	-8	0.8	25
Cc1nn(CCOc2ccccc2)c(=O)n1-c1c(F)cccc1F	0.1	85*	-14	22	1.5	-53
COc1ccc(N2CCN(C(=O)CCNS(=O)(=O)c3ccc(Br)s3)CC2)cc1	0.2	80*	3	1	0.1	91*
O=c1[nH][nH]cc1C=Nc1ccc(Cl)cc1	.	.	.	97*	.	.
CCOC(=O)c1cc(-c2ccc(C)o2)n[nH]1	0.6	42	4	-6	0.5	52*
Cc1nc(C)c(C(=O)C2=C(O)C(=O)N(CCN(C)C)C2c2cccs2)s1 (stereo not given)	1	-3	-2	10	1.1	-6
COc1cccc(-n2cnnn2)c1	1.1	-8	-12	-37	1.1	-11
O=C(CSc1ccc2c(c1)OCCO2)NC(=O)NC1CCCC1	0.1	94*	.	.	0.3	72*
CC(=O)Nc1ccc(S(=O)(=O)NCCSc2ccccn2)cc1	0.8	20	-4	25	0.8	22
Nc1ccc(C(=O)N/N=C/c2ccccc2)cc1	1.1	-15	12	-10	1.2	-15
Cc1cc(C)c(C)c(Cn2c(CO)nc3ccccc32)c1C	.	.	7	-29	.	.
COc1cccc(C2C(C(N)=O)=C(C)Nc3nc(CCCO)nn32)c1OC (stereo not given)	.	.	12	.	.	.
CS/C(=N\S(=O)(=O)c1cccs1)NC(=O)CSc1nc2ccccc2s1	0.2	80*	16	3	0	100*
CC(C)CCNc1nnnc2c1sc1nc(N3CCOCC3)c3c(c12)CC(C)(C)SC3	0.6	37	-27	18	0.2	85*
COc1ccc(-c2oc3ncnc(NCCN4CCOCC4)c3c2-c2ccc(OC)cc2)cc1	0.8	23	-7	.	0.7	30
CCc1ccccc1NC(=O)CSC1=C(C#N)C(c2ccc3c(c2)OCO3)C2=C(CCCC2=O)N1 (stereo not given)	0.5	51*	8	-19	0.2	80*
N=c1c2c3c(sc2ncn1CCCO)CCCC3	1	-4	4	-6	0.8	17
CCOC(=O)c1ccc2c(c1)nc(SCC(=O)c1ccco1)n2CC	0.8	21	12	-35	0.3	69*
COc1ccc(OCCN(C)Cc2ccccc2)cc1	0.3	68*	8	29	1.2	-19
O=C(COc1ccc(Cl)cc1)N1CCN(S(=O)(=O)c2ccccc2)CC1	0.5	55*	-17	.	0.8	24
NC(=O)c1c(NC(=O)c2cccs2)sc2c1CCCCCC2	0.2	84*	.	-6	0.2	85*
O=C(NC1CCCc2ccccc21)C1CCCN(S(=O)(=O)c2cnc[nH]2)C1 (stereo not given)	0.1	92*	11	-17	0.4	60*
O=C(CSc1nncn1-c1ccccc1)Nc1cc(Cl)cc(Cl)c1	0.9	12	9	-9	1.1	-14
O=S1(=O)CCN(C(CCO)c2cccc(C(F)(F)F)c2)CC1 (stereo not given)	.	.	.	95*	.	.
Cc1noc(-c2ccccc2OC(=O)c2ccccc2)n1	0.6	39	-7	8	0.7	33
